The structures appear in SMILES notation. Some compounds were tested as several samples or in several runs, with calls that do not always agree. Active and inactive are the calls of the source. The calls were made as follows: active = hit-call score of the fitted dose curve at least 0.9, where 1 is the maximum; inactive = score below 0.9.

This assay can be described thus: APR_HepG2_p53Act_1hr: Apredica 1-hour HepG2 Assay for p53 Activation (AID 2282671). To be noted: high-content imaging, actives raise or lower the signal. Here is the method: APR_HepG2_1hr is a cell-based, multiplexed-readout assay that uses HepG2, a human liver cell line, with measurements taken at 1 hour after chemical dosing in a 384-well plate.APR_HepG2_p53Act_1hr is one of 10 assay component(s) measured or calculated from the APR_HepG2_1hr assay. It is designed to make measurements of dna content, a form of viability reporter, as detected with fluorescence intensity signals by HCS Fluorescent Imaging technology.Data from the assay component APR_HepG2_p53Act_1hr was analyzed into 1 assay endpoint. This assay endpoint, APR_HepG2_p53Act_1hr, was analyzed with bidirectional fitting relative to DMSO as the negative control and baseline of activity. Using a type of viability reporter, measures of protein for gain or loss-of-signal activity can be used to understand the signaling at the pathway-level as they relate to the gene TP53. Furthermore, this assay endpoint can be referred to as a primary readout, because this assay has produced multiple assay endpoints where this one serves a signaling function. To generalize the intended target to other relatable targets, this assay endpoint is annotated to the dna binding intended target family, where the subfamily is tumor suppressor.
Cells were treated with dimethyl sulfoxide (DMSO) as a solvent control at a final concentration of 0.5% v/v or with compounds in DMSO with a resulting final DMSO concentration of 0.5% v/v. Compound treatment was done at concentrations of 0.39, 0.78, 1.56, 3.12, 6.24, 12.5, 25, 50, 100, and 200 uM in duplicate on each plate. Cells were treated with compounds for 1, 24, or 72 hr. Carbonyl […] m-chloro-phenylhydrazone (CCCP) and taxol were used as positive controls for mitochondrial function and cytoskeletal stability, respectively; DMSO served as the negative control for this experiment. Cells were fixed by the direct addition of 50 uL formaldehyde in Hank's Balanced Salt Solution (HBSS) to a final concentration of 3.7%. After incubation in the fixation medium for 30 min at room temperature (293-298 K), cells were rinsed twice with HBSS and treated with cell permeabilization buffer (16 uL of 0.5% Triton X-100) for 10 min at room temperature (293-298 K) before labeling. For mitochondrial membrane potential and mitochondrial measurements, pre-fixed cells were incubated with 50 uL of MitoTracker Red CMXRos (Invitrogen) at a concentration of 250 nM for 30 min before fixation. In the remaining cases, post-fixed cells were labeled by incubation with a multiplexed mixture of primary antibodies in HBSS for 60 min at room temperature (293-298 K) to detect immunoreactivity of c-Jun (1:500), phospho-histone H3 (1:100), phospho-histone H2A.x (1:200), p53 (1:400), alpha-tubulin (1:200) and Hoechst 33342 (2 ug/mL). Cells were labeled for multiplexed imaging on two separate plates: a) Hoechst 33342, MitoTracker Red, phospho-histone H3, and alpha-tubulin, and b) Hoechst 33342, phospho-histone H2A.x, and c-Jun. A final rinse with HBSS (50 uL) was performed before analysis. The primary and secondary antibodies for the proteins were phospho-histone H3 (rabbit anti-phospho-histone H3 and FITC-donkey anti-rabbit IgG), phospho-histone H2A.x (mouse anti-phospho-histone H2A.x and FITC-donkey anti-mouse IgG), c-Jun (rabbit anti-phospho-c-Jun and Cy3-donkey anti-rabbit IgG), p53 (sheep anti-p53 and Cy5-donkey anti-sheep IgG), alpha-tubulin (mouse anti-alpha-tubulin and Cy5-donkey anti-mouse IgG). These antibodies are available as the CellCiphr HepG2 assay kit (Millipore).Digital images of each well were captured using a Cellomics ArrayScan VTI (Thermo Scientific Cellomics) (0.8 NA objective, 0.63x optical coupler, and XF-93 filter set) at 20x magnification. The images were acquired using the autofocus feature of the ArrayScan instrument, which entails the following steps. First, the camera focuses on channel 1 (Hoechst 33342), where nuclei are identified. Second, a Z offset of 1 um is used for capturing mitochondria (MitoTracker Red). […]
Turning to `COP(=S)(OC)Oc1nc(Cl)c(Cl)cc1Cl`, the compound was called inactive.

For `CC1COC(Cn2cncn2)(c2ccc(Oc3ccc(Cl)cc3)cc2Cl)O1` (stereo not given), the call was inactive.

`CC(Oc1ccc(Cl)cc1Cl)C(=O)O` (stereo not given): the compound was classed as inactive.

Turning to `CCCC1COC(Cn2cncn2)(c2ccc(Cl)cc2Cl)O1` (stereo not given), the result was inactive.

`CC(C)C1(C)N=C(c2nc3ccccc3cc2C(=O)O)NC1=O` (stereo not given): the compound was called inactive.

For the compound `Fc1ccc(Oc2ccnc3cc(Cl)cc(Cl)c23)cc1`, the compound was classed as inactive.

Take `CCCCNC(=O)OCC#CI`: the concentration at half-maximal activity (AC50) (in general, the concentration at which the activity in the assay is half-maximal) is 54.5 µM (active) and the outcome was inactive.

`C=CCC1=C(C)C(OC(=O)C2C(C=C(C)C)C2(C)C)CC1=O` (stereo not given): the outcome was inactive.

For the compound `CCCCNC(=O)n1c(NC(=O)OC)nc2ccccc21`, the compound was classed as inactive.

Turning to `COc1nc(NC(C)C)nc(NC(C)C)n1`, the result was inactive.

Consider `CN(C)C(=S)SSC(=S)N(C)C`, for which the compound was classed as inactive.

For the compound `CCCCC(CC)COC(=O)c1ccccc1C(=O)OCC(CC)CCCC` (stereo not given), the result was inactive.

With `COC(=O)C=C(C)OP(=O)(OC)OC`, the compound was called inactive.

Turning to `CC(C)(C)c1ccc(CSc2cnn(C(C)(C)C)c(=O)c2Cl)cc1`, the compound was called inactive.

As to `COc1ccc(C(c2ccc(OC)cc2)C(Cl)(Cl)Cl)cc1`, the compound was classed as inactive.

Turning to `COC(=O)c1ccccc1C(=O)OC`, the call was inactive.

With `CC(C)Oc1cc(-n2nc(C(C)(C)C)oc2=O)c(Cl)cc1Cl`, the result was inactive.

In the case of `O=C(Nc1ccccc1)Nc1ccnc(Cl)c1`, the outcome was inactive.

Turning to `CS/C(C)=N/OC(=O)N(C)SN(C)C(=O)O/N=C(\C)SC`, the outcome was inactive.

Regarding `OC(c1ccc(Cl)cc1)(c1cncnc1)c1ccccc1Cl` (stereo not given), the result was inactive.

Take `COc1nc(C)nc(NC(=O)NS(=O)(=O)c2ccccc2Cl)n1`: the compound was classed as inactive.

As for `CC1=C(C(=O)Nc2ccccc2)SCCO1`, the compound was called inactive.

On to `Cc1c(F)c(F)c(COC(=O)C2C(/C=C(\Cl)C(F)(F)F)C2(C)C)c(F)c1F` (stereo not given), for which the compound was classed as inactive.

In the case of `CO/C=C(/C(=O)OC)c1ccccc1Oc1cc(Oc2ccccc2C#N)ncn1`, the result was inactive.

Take `COc1nc(C)nc(NC(=O)NS(=O)(=O)c2ccccc2CCC(F)(F)F)n1`: the compound was classed as inactive.

In the case of `C=CCC1=C(C)[C@@H](OC(=O)[C@@H]2[C@@H](C=C(C)C)C2(C)C)CC1=O`, the compound was classed as inactive.

Turning to `Cc1ccc(-c2c(Cl)nc(C#N)n2S(=O)(=O)N(C)C)cc1`, the compound was classed as inactive.

Turning to `Cc1cc(Cl)ccc1OCC(=O)O`, the call was inactive.

On to `COc1cnc(OC)n2nc(NS(=O)(=O)c3c(OCC(F)F)cccc3C(F)(F)F)nc12`, for which the outcome was inactive.

As for `COC(=O)C(C)Oc1ccc(Oc2ccc(Cl)cc2Cl)cc1` (stereo not given), the call was inactive.

Consider `CCNc1nc(Cl)nc(NC(C)C)n1`, for which the result was inactive.

With `CCCCOC(=O)c1ccccc1C(=O)OCCCC`, the compound was called inactive.

In the case of `O=C(O)COc1nc(Cl)c(Cl)cc1Cl`, the outcome was inactive.

Regarding `CCOP(=S)(OCC)SCn1c(=O)oc2cc(Cl)ccc21`, the result was inactive.

For the compound `N#Cc1nn(-c2c(Cl)cc(C(F)(F)F)cc2Cl)c(N)c1S(=O)C(F)(F)F` (stereo not given), the outcome was inactive.

With `CCON=C(CC)C1=C(O)CC(c2c(C)cc(C)cc2C)CC1=O` (stereo not given), the call was inactive.

For the compound `CNC(=S)S`, the compound was classed as inactive.

Take `COP(N)(=O)SC` (stereo not given): the compound was called inactive.

As to `C=CC1(C)OC(=O)N(c2cc(Cl)cc(Cl)c2)C1=O` (stereo not given), the outcome was inactive.
